PubChem BioAssay AID1159580 (chemical genetic matrix, 2015)
Values joined by “and” are separate entries in the source; they are usually repeats but may differ in a detail not shown here. Equal entries are not always repeated. In all, about 5,500 compounds went through this assay and about 2,000 (36%) were called active. Roughly 18% stayed inconclusive and do not appear here. Cut-off read from the data, not from the text of the source: active = normalized growth mostly below about 0.91 (no sharp cut-off); inconclusive = no clear call, values can overlap the other calls; inactive = mostly above about 0.92. The list shows a part of the results.

Assay: chemical genetic growth profiling, strain panel (AID 1159580);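 note: tested at 20 µM; growth read once vehicle control cultures reached saturation at 30 °C; 1 = growth at the plate median or of vehicle wells; lower values mean less growth of the strain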
Conditions: growth OD

Measured: normalized growth

O=C(O)c1cc(=O)c2ccc(Cl)cc2[nH]1
inactive: S. cerevisiae deletion strains, locus YJR043C, strain POL32, stronger effect = lower value 1.03 | S. cerevisiae deletion strains, locus YJR075W, strain HOC1, stronger effect = lower value 1.02 and 1 | S. cerevisiae deletion strains, locus YKL009W, strain mrt4, stronger effect = lower value 0.99 | S. cerevisiae deletion strains, locus YKL068W, stronger effect = lower value 0.995 | S. cerevisiae deletion strains, locus YKL085W, strain MDH1 (second series), stronger effect = lower value 0.982 | S. cerevisiae deletion strains, locus YKL085W, strain MDH1, stronger effect = lower value 0.982 | S. cerevisiae deletion strains, locus YKL160W, strain elf1, stronger effect = lower value 1.05 | S. cerevisiae deletion strains, locus YKL190W, strain CNB1, stronger effect = lower value 1.01 | S. cerevisiae deletion strains, locus YKR001C, strain vps1, stronger effect = lower value 0.998 | S. cerevisiae deletion strains, locus YKR026C, strain gcn3, stronger effect = lower value 1.01 | S. cerevisiae deletion strains, locus YKR091W, strain srl3, stronger effect = lower value 1.01 | S. cerevisiae deletion strains, locus YLL001W, strain dnm1, stronger effect = lower value 1.02 | S. cerevisiae deletion strains, locus YLL026W, stronger effect = lower value 1.02 | S. cerevisiae deletion strains, locus YLL041C, strain sdh2, stronger effect = lower value 1.03 | S. cerevisiae deletion strains, locus YLR027C, strain aat2, stronger effect = lower value 1.03 | S. cerevisiae deletion strains, locus YLR039C, strain RIC1, stronger effect = lower value 1.02 | S. cerevisiae deletion strains, locus YLR058C, strain SHM2, stronger effect = lower value 1.02 | S. cerevisiae deletion strains, locus YLR102C, strain apc9, stronger effect = lower value 0.986 | S. cerevisiae deletion strains, locus YLR221C, strain rsa3, stronger effect = lower value 0.988 | S. cerevisiae deletion strains, locus YLR258W, strain gsy2, stronger effect = lower value 1.03 | S. cerevisiae deletion strains, locus YLR262C, strain YPT6 (second series), stronger effect = lower value 1 | S. cerevisiae deletion strains, locus YLR262C, strain YPT6, stronger effect = lower value 1.05 | S. cerevisiae deletion strains, locus YLR268W, strain sec22, stronger effect = lower value 0.986 | S. cerevisiae deletion strains, locus YLR320W, strain mms22, stronger effect = lower value 1.01 | S. cerevisiae deletion strains, locus YLR330W, strain CHS5, stronger effect = lower value 1.01 | S. cerevisiae deletion strains, locus YLR342W, strain FKS1 (second series), stronger effect = lower value 0.957 | S. cerevisiae deletion strains, locus YLR342W, strain FKS1, stronger effect = lower value 1.02 | S. cerevisiae deletion strains, locus YLR357W, strain rsc2, stronger effect = lower value 1.02 | S. cerevisiae deletion strains, locus YLR370C, strain arc18, stronger effect = lower value 1.02 | S. cerevisiae deletion strains, locus YLR371W, strain rom2, stronger effect = lower value 0.984 | S. cerevisiae deletion strains, locus YLR384C, strain iki3, stronger effect = lower value 1.01 | S. cerevisiae deletion strains, locus YLR418C, strain cdc73, stronger effect = lower value 0.974 | S. cerevisiae deletion strains, locus YML016C, strain PPZ1, stronger effect = lower value 1.02 | S. cerevisiae deletion strains, locus YML032C, strain rad52, stronger effect = lower value 0.996 | S. cerevisiae deletion strains, locus YML120C, strain ndi1, stronger effect = lower value 1.01 | S. cerevisiae deletion strains, locus YML124C, strain tub3, stronger effect = lower value 0.998 | S. cerevisiae deletion strains, locus YMR058W, strain fet3, stronger effect = lower value 1.01 | S. cerevisiae deletion strains, locus YMR078C, strain ctf18, stronger effect = lower value 0.987 | S. cerevisiae deletion strains, locus YMR125W, strain sto1, stronger effect = lower value 1.01 | S. cerevisiae deletion strains, locus YMR129W, stronger effect = lower value 1.01 | S. cerevisiae deletion strains, locus YMR205C, strain PFK2, stronger effect = lower value 1.03 | S. cerevisiae deletion strains, locus YMR223W, strain ubp8, stronger effect = lower value 0.968 | S. cerevisiae deletion strains, locus YMR231W, strain pep5, stronger effect = lower value 1.01 | S. cerevisiae deletion strains, locus YMR263W, strain SAP30, stronger effect = lower value 1.03 | S. cerevisiae deletion strains, locus YMR307W, strain GAS1, stronger effect = lower value 0.978 | S. cerevisiae deletion strains, locus YNL067W, strain RPL9B, stronger effect = lower value 1.03 | S. cerevisiae deletion strains, locus YNL071W, strain lat1, stronger effect = lower value 1.01 | S. cerevisiae deletion strains, locus YNL128W, strain TEP1, stronger effect = lower value 1.03 | S. cerevisiae deletion strains, locus YNL153C, strain GIM3, stronger effect = lower value 1.04 | S. cerevisiae deletion strains, locus YNL175C, strain NOP13, stronger effect = lower value 1.01 | S. cerevisiae deletion strains, locus YNL197C, strain WHI3, stronger effect = lower value 1.02 | S. cerevisiae deletion strains, locus YNL209W, strain ssb2, stronger effect = lower value 1.01 | S. cerevisiae deletion strains, locus YNL224C, strain SQS1, stronger effect = lower value 1 | S. cerevisiae deletion strains, locus YNL233W, strain BNI4, stronger effect = lower value 1.03 | S. cerevisiae deletion strains, locus YNL248C, strain rpa49, stronger effect = lower value 1.08 | S. cerevisiae deletion strains, locus YNL250W, strain rad50, stronger effect = lower value 0.982 | S. cerevisiae deletion strains, locus YNL271C, strain bni1, stronger effect = lower value 0.992 | S. cerevisiae deletion strains, locus YNL298W, strain CLA4, stronger effect = lower value 0.999 | S. cerevisiae deletion strains, locus YNL307C, strain MCK1, stronger effect = lower value 0.988 | S. cerevisiae deletion strains, locus YNL322C, strain KRE1 (second series), stronger effect = lower value 1.06 | S. cerevisiae deletion strains, locus YNL322C, strain KRE1, stronger effect = lower value 1.01 and 1.02 | S. cerevisiae deletion strains, locus YNR049C, strain mso1, stronger effect = lower value 1 | S. cerevisiae deletion strains, locus YNR052C, strain pop2, stronger effect = lower value 0.99 | S. cerevisiae deletion strains, locus YOL006C, strain TOP1, stronger effect = lower value 1.11 | S. cerevisiae deletion strains, locus YOL012C, strain htz1 1.2 | S. cerevisiae deletion strains, locus YOL147C, strain pex11, stronger effect = lower value 0.994 | S. cerevisiae deletion strains, locus YOR001W, strain rrp6, stronger effect = lower value 0.96 | S. cerevisiae deletion strains, locus YOR061W, strain CKA2, stronger effect = lower value 1.01 | S. cerevisiae deletion strains, locus YOR069W, strain VPS5, stronger effect = lower value 1.01 | S. cerevisiae deletion strains, locus YOR070C, strain gyp1, stronger effect = lower value 1.01 | S. cerevisiae deletion strains, locus YOR080W, strain dia2, stronger effect = lower value 1 | S. cerevisiae deletion strains, locus YOR083W, strain WHI5 (second series), stronger effect = lower value 0.989 | S. cerevisiae deletion strains, locus YOR083W, strain WHI5, stronger effect = lower value 1.05 | S. cerevisiae deletion strains, locus YOR106W, strain vam3, stronger effect = lower value 1.05 | S. cerevisiae deletion strains, locus YOR136W, strain idh2, stronger effect = lower value 0.987 | S. cerevisiae deletion strains, locus YOR144C, strain elg1, stronger effect = lower value 0.984 | S. cerevisiae deletion strains, locus YOR184W, strain ser1, stronger effect = lower value 0.985 | S. cerevisiae deletion strains, locus YOR265W, strain rbl2, stronger effect = lower value 1 | S. cerevisiae deletion strains, locus YOR270C, strain vph1, stronger effect = lower value 1.04 | S. cerevisiae deletion strains, locus YOR290C, strain snf2, stronger effect = lower value 1.06 | S. cerevisiae deletion strains, locus YOR316C, strain cot1, stronger effect = lower value 0.994 | S. cerevisiae deletion strains, locus YPL051W, strain arl3, stronger effect = lower value 1.01 | S. cerevisiae deletion strains, locus YPL055C, strain LGE1, stronger effect = lower value 1.07 | S. cerevisiae deletion strains, locus YPL078C, strain atp4, stronger effect = lower value 1.06 | S. cerevisiae deletion strains, locus YPL106C, strain sse1, stronger effect = lower value 1.06 | S. cerevisiae deletion strains, locus YPL240C, strain hsp82, stronger effect = lower value 1.02 | S. cerevisiae deletion strains, locus YPL241C, strain CIN2, stronger effect = lower value 1.01 | S. cerevisiae deletion strains, locus YPR119W, strain clb2, stronger effect = lower value 0.989 | S. cerevisiae deletion strains, locus YPR141C, strain kar3, stronger effect = lower value 0.99 | S. cerevisiae deletion strains, locus YPR163C, strain tif3, stronger effect = lower value 0.986 | S. cerevisiae deletion strains, locus YPR167C, strain met16, stronger effect = lower value 0.989 | S. cerevisiae deletion strains, strain wtn01, stronger effect = lower value 0.98 | S. cerevisiae strains, strain wild type, stronger effect = lower value 1.02
